Measured values: the supplement of paper PMC6089552
The campaign covered roughly 3,200 compounds. About 300 (9.4%) showed activity. What follows is part of a selection rich in actives, with near analogues and random picks from the rest.

Tested on: A673/TR/shEF
Assay: cell viability (LOESS-normalised, relative to median of negative controls) (log2 ratio); higher = more viable cells (less compound effect), active = hit call of the paper (over 3 MAD below the median)
Settings: treatment time: 72 h
How it was run: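 For three days, A673/TR/shEF Ewing sarcoma cells in 384-well plates (1,500 per well) were treated with library compounds at two or more concentrations or with DMSO controls, after doxycycline had been added or withheld 24 h beforehand to induce EWS-FLI1 shRNA knockdown. Viability was read by CellTiter-Glo luminescence on an Envision reader. The data were LOESS-corrected per plate, divided by the median of negative controls and log2-transformed.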

[1] = 0.25 µM, library screen: screen2, EWS-FLI1 expression: high (no doxycycline)
[2] = 0.25 µM, library screen: screen2, EWS-FLI1 expression: low (doxycycline-induced shRNA knockdown)
[3] = 2.5 µM, library screen: screen2, EWS-FLI1 expression: high (no doxycycline)
[4] = 2.5 µM, library screen: screen2, EWS-FLI1 expression: low (doxycycline-induced shRNA knockdown)
[5] = 0.25 µM, library screen: screen1, EWS-FLI1 expression: high (no doxycycline)
[6] = 0.25 µM, library screen: screen1, EWS-FLI1 expression: low (doxycycline-induced shRNA knockdown)
[7] = 2.5 µM, library screen: screen1, EWS-FLI1 expression: high (no doxycycline)
[8] = 2.5 µM, library screen: screen1, EWS-FLI1 expression: low (doxycycline-induced shRNA knockdown)
[9] = 0.103 µM, library screen: screen3, EWS-FLI1 expression: high (no doxycycline)
[10] = 0.103 µM, library screen: screen3, EWS-FLI1 expression: low (doxycycline-induced shRNA knockdown)
[11] = 0.308 µM, library screen: screen3, EWS-FLI1 expression: high (no doxycycline)
[12] = 0.308 µM, library screen: screen3, EWS-FLI1 expression: low (doxycycline-induced shRNA knockdown)
[13] = 0.926 µM, library screen: screen3, EWS-FLI1 expression: high (no doxycycline)
[14] = 0.926 µM, library screen: screen3, EWS-FLI1 expression: low (doxycycline-induced shRNA knockdown)
[15] = 2.8 µM, library screen: screen3, EWS-FLI1 expression: high (no doxycycline)
[16] = 2.8 µM, library screen: screen3, EWS-FLI1 expression: low (doxycycline-induced shRNA knockdown)
[17] = 8.3 µM, library screen: screen3, EWS-FLI1 expression: high (no doxycycline)
[18] = 8.3 µM, library screen: screen3, EWS-FLI1 expression: low (doxycycline-induced shRNA knockdown)
[19] = 25 µM, library screen: screen3, EWS-FLI1 expression: high (no doxycycline)
[20] = 25 µM, library screen: screen3, EWS-FLI1 expression: low (doxycycline-induced shRNA knockdown)

Measured: cell viability (log2)

CN1C2CCC1CC(OC(=O)c1cc(Cl)cc(Cl)c1)C2 (stereo unspecified)
inactive: [1] 0.173 | [2] 0.0634 | [3] 0.093 | [4] -0.00531

O.O=C1OC2(c3cc(Br)c([O-])cc3Oc3c2cc(Br)c([O-])[c]3[Hg])c2ccccc21.[Na+].[Na+] (stereo unspecified)
inactive: [5] 0.113 | [6] 0.0666 | [7] 0.139 | [8] 0.132

CC(C)[C@H]1CN[C@H](C(=O)O)[C@H]1CC(=O)O
inactive: [1] 0.0705 | [2] 0.0959 | [3] 0.0874 | [4] 0.0543

COc1cc(OC)c2c(c1)OC(c1ccc(OC)c(OC)c1)C(O)C2 (stereo unspecified)
inactive: [5] 0.123 | [6] 0.00653 | [7] 0.0915 | [8] 0.0594

O=c1cccc2n1C[C@@H]1CNC[C@H]2C1
inactive: [5] 0.0148 | [6] -0.00559 | [7] 0.016 | [8] 0.0651

C[N+]1(C)CCc2cc3c(cc2[C@H]1[C@@H]1OC(=O)c2c1ccc1c2OCO1)OCO3
inactive: [1] 0.123 | [2] 0.0886 | [3] 0.123 | [4] 0.104

C=CCN1CCc2cccc3c2[C@H]1Cc1ccc(O)c(O)c1-3
inactive: [1] 0.199 | [2] 0.00481 | [3] 0.133 | [4] 0.0436

COC[C@]12CN(C=O)[C@H]3C4[C@H](OC)[C@H]1C3([C@@H](OC)C[C@H]2O)[C@@H]1C[C@@]2(O)[C@H](OC(=O)c3ccccc3)[C@@H]1[C@]4(OC(C)=O)[C@@H](O)[C@@H]2OC
inactive: [5] 0.0391 | [6] 0.0831 | [7] 0.0466 | [8] 0.114

CC1C2Cc3ccc(O)cc3C1(C)CCN2CC1CC1 (stereo unspecified)
inactive: [1] 0.105 | [2] 0.104 | [3] 0.153 | [4] 0.0285

C=CCN1C[C@@H](C)N([C@H](c2ccc(C(=O)N(CC)CC)cc2)c2cccc(OC)c2)C[C@@H]1C
inactive: [1] 0.0848 | [2] 0.0464 | [3] 0.222 | [4] 0.00445

C[C@]12CC[C@H]3[C@@H](CCC4=CC(=O)CC[C@@]43C)[C@@H]1CC[C@@H]2OC(=O)CCC1CCCC1
inactive: [9] -0.000785 | [10] 0.011 | [11] 0.0351 | [12] 0.0268 | [13] 0.0442 | [14] 0.0219 | [15] 0.0558 | [16] 0.00975 | [17] 0.0577 | [18] 0.0516 | [19] 0.0518 | [20] 0.0747

CC(N)Cc1ccc(O)cc1 (stereo unspecified)
inactive: [5] 0.0594 | [6] 0.0957 | [7] 0.092 | [8] 0.0198

COC[C@H]1OC(=O)c2coc3c2[C@@]1(C)C1=C(C3=O)[C@@H]2CCC(=O)[C@@]2(C)C[C@H]1OC(C)=O
inactive: 0.025 µM, library screen: screen1, EWS-FLI1 expression: high (no doxycycline) 0.254 | 0.025 µM, library screen: screen1, EWS-FLI1 expression: low (doxycycline-induced shRNA knockdown) 0.0235 | [5] 0.137 | [6] -0.0412 | [1] 0.179 | [2] 0.0105 | [8] -0.0837 | [3] -0.0237 | [4] 0.0148
active: [7] -0.356 | 25 µM, library screen: screen1, EWS-FLI1 expression: high (no doxycycline) -0.711 | 25 µM, library screen: screen1, EWS-FLI1 expression: low (doxycycline-induced shRNA knockdown) -0.309

CCCN1CCC[C@@H](c2cccc(C#N)c2)C1
inactive: [1] 0.21 | [2] 0.0529 | [3] 0.222 | [4] 0.141

CC1(C)C2C[C@@H](O)[C@]3(C)C(CC[C@@]4(C)[C@H](c5ccoc5)CC5OC543)[C@@]2(C)[C@@H](O)C[C@H]1O (stereo partly specified)
inactive: [5] 0.0938 | [6] 0.113 | [7] 0.107 | [8] 0.116

CCCN(CCC)c1c([N+](=O)[O-])cc(C(F)(F)F)cc1[N+](=O)[O-]
inactive: [5] -0.0384 | [6] 0.0507 | [7] 0.104 | [8] 0.107

CCOC(=O)NC1=C(N2CC2)C(=O)C(NC(=O)OCC)=C(N2CC2)C1=O
inactive: 0.025 µM, library screen: screen2, EWS-FLI1 expression: high (no doxycycline) -0.0137 | 0.025 µM, library screen: screen2, EWS-FLI1 expression: low (doxycycline-induced shRNA knockdown) -0.0126 | [5] 0.102 | [6] 0.0213 | [1] 0.153 | [2] -0.00616 | [7] 0.0672 | [8] 0.107 | [3] -0.0475 | [4] 0.0995
active: 25 µM, library screen: screen2, EWS-FLI1 expression: high (no doxycycline) -3.5 | 25 µM, library screen: screen2, EWS-FLI1 expression: low (doxycycline-induced shRNA knockdown) -0.288

CCC(C)[C@H]1O[C@]2(C=C[C@@H]1C)C[C@@H]1C[C@@H](C/C=C(\C)[C@@H](O[C@H]3C[C@H](OC)[C@@H](O[C@H]4C[C@H](OC)[C@@H](O)[C@H](C)O4)[C@H](C)O3)[C@@H](C)/C=C/C=C3\CO[C@@H]4[C@H](O)C(C)=C[C@@H](C(=O)O1)[C@]34O)O2.CO[C@H]1C[C@H](O[C@H]2[C@H](C)O[C@@H](O[C@@H]3/C(C)=C/C[C@@H]4C[C@@H](C[C@]5(C=C[C@H](C)[C@@H](C(C)C)O5)O4)OC(=O)[C@@H]4C=C(C)[C@@H](O)[C@H]5OC/C(=C\C=C\[C@@H]3C)[C@]54O)C[C@@H]2OC)O[C@@H](C)[C@@H]1O (stereo partly specified)
inactive: [5] 0.0422 | [6] 0.0818 | [7] 0.0639 | [8] 0.0892

Cn1cc(C2=C(c3cn(C4CCN(Cc5ccccn5)CC4)c4ccccc34)C(=O)NC2=O)c2ccccc21
inactive: [9] -0.105 | [10] -0.0101 | [11] -0.0168 | [12] 0.054 | [13] -0.0718 | [14] 0.0485 | [15] -0.024 | [16] -0.0681 | [17] 0.0419 | [18] 0.0589 | [19] -0.03 | [20] 0.0493

C=CCN1CCC23c4c5ccc(O)c4O[C@@H]2/C(=N/NC(=O)c2ccccc2)CCC3(O)[C@H]1C5 (stereo partly specified)
inactive: [1] 0.0804 | [2] 0.0684 | [3] 0.0878 | [4] 0.0887

C[C@H]1CCC/C=C/[C@@H]2C[C@H](O)C[C@H]2[C@H](O)/C=C/C(=O)O1
active: [1] -0.127 | [2] -0.561 | [3] -3.76 | [4] -3.56
